From PubChem BioAssay AID449762 (Southern Research Specialized Biocontainment Screening …, 2010) come the findings set out here.

Values joined by “and” are separate entries in the source; they are usually repeats but may differ in a detail not shown here. Identical values can stand only once. Among all 330,000 compounds or so, about 1,900 (0.58%) were called active. Another 4% or so got no clear call; they are omitted. These entries were drawn from the full list. Measured potencies and affinities stand elsewhere. Unmarked numbers belong to inactive results. No stated cut-off is given here; in the data, inconclusive means inhibition above about 70% without an active follow-up result; inactive means below that.

As a reminder, the inhibition is the relative decrease from the control value, in per cent.

This assay in a line: M. tuberculosis growth inhibition, HTS (AID 449762).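 Further: bacterial growth assessed after seven days of incubation.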 To be noted: M. tuberculosis H37Rv growth inhibition, 7H9 media; at 25 µM; stronger effect = higher value.
For the compound `Cc1ccc(C)c(C(=O)n2cnnc2N)c1`, the inhibition is -9.61%.

For the compound `NC(=O)C1c2ccccc2Oc2ccccc21`, the inhibition was -5.49%.

For `Cc1cc(C)nc(N2CCCC(C(=O)NC(C)C)C2)n1` (stereo not drawn), the inhibition is 0.18%.

Turning to `O=C(Nc1cc(Cl)ccc1Cl)c1ccco1`, the inhibition is -6.05%.

As for `O=C(NC(NC(=S)Nc1cc(Cl)ccc1Cl)C(Cl)(Cl)Cl)c1ccco1` (stereo not drawn), the inhibition was 11.3%.

`C[C@H](CO)N1C[C@H](C)[C@@H](CN(C)S(=O)(=O)c2cccs2)Oc2ccc(NC(=O)Nc3ccccc3)cc2C1=O`: the inhibition is -4.72%.

On to `COc1ccc(NC(=O)Nc2ccc3c(c2)C(=O)N([C@H](C)CO)C[C@H](C)[C@@H](CN(C)S(=O)(=O)c2cccs2)O3)cc1`, for which the inhibition is 2.72%.

Regarding `CCCc1nc2nc(C)c(NS(=O)(=O)c3ccc(Cl)cc3)c(=O)n2[nH]1`, the inhibition is -4.54%.

As to `CC(C)=NNc1nc2c(c(=O)n(C)c(=O)n2C)n1CCc1ccccc1`, the inhibition is -14.4%.

In the case of `Cc1ccc(/C=C/S(=O)(=O)NCC(=O)OCC(=O)Nc2ccc(C(N)=O)cc2)cc1`, the inhibition is -3.63%.

On to `Cc1ccc(/C=C/S(=O)(=O)NCC(=O)OCC(=O)NCc2ccccc2)cc1`, for which the inhibition is 6.29%.

With `O=C(NC1CCSc2ccccc21)c1cc([N+](=O)[O-])ccc1N1CCOCC1` (stereo not drawn), the inhibition is -4.07%.

Consider `Nc1n[nH]c(N)c1N=Nc1ccc(Cl)cc1`, for which the inhibition is 0.26%.

In the case of `Nc1nc(N)c(N=Nc2ccc(Cl)cc2)c(=O)[nH]1`, the inhibition is 3.75%.

Consider `COc1cccc(NC(=O)CSc2ccc3nnc(-c4cccnc4)n3n2)c1`, for which the inhibition is 6.73%.

For the compound `O=C(CN(Cc1ccc(F)cc1)C(=O)CNS(=O)(=O)c1ccc(Cl)cc1)NCC1CCCO1` (stereo not drawn), the inhibition was -7.08%.

As to `CCN1CCN(CC(=O)N2N=C(c3cccs3)CC2c2ccc(C)cc2)C(=O)C1=O` (stereo not drawn), the inhibition was 12.5%.

As to `CCC(=O)N1N=C(c2cccs2)CC1c1ccc(C)cc1` (stereo not drawn), the inhibition was -0.72%.

For the compound `COc1ccccc1NC(=O)CCc1nnc2ccc(N3CCC4(CC3)OCCO4)nn12`, the inhibition was -1.86%.

For `CN1C(=O)CSc2ccc(NC(=O)N3CCOCC3)cc21`, the inhibition is 8.66%.

On to `CCC(=O)Oc1c(S(=O)(=O)c2ccc(C)cc2)c(C)nn1C(C)(C)C`, for which the inhibition is 11.5%.

With `COc1ccc(Cc2nnc(SCC(=O)Nc3ccccc3C)n(N)c2=O)cc1`, the inhibition is -1.95%.

Turning to `CCOc1ccc(Cc2nnc(SCC(=O)Nc3ccc(OC)cc3)n(N)c2=O)cc1`, the inhibition is 0.84%.

For `N#Cc1c(N)n[nH]c1CCCN`, the inhibition was 0.78%.

As to `O=C(O)c1cc(Cl)nc2ccccc12`, the inhibition is 2.9%.

As to `Nc1c2ccccc2nc2ccccc12`, the inhibition is -8.85% and 58.8%.

For `CCCCOc1ccc(OCCNC(=O)C2CCCN2C(=O)Nc2ccccc2)cc1` (stereo not drawn), the inhibition was 8.66%.

On to `COc1cc(C(=S)N2CCOCC2)cc(OC)c1OC(=O)c1ccc(C)cc1`, for which the inhibition was 8.19%.

Take `CCCc1nc2ccccc2c(C(=O)O)c1CC`: the inhibition is 2.61%.

As for `COc1cc2c(cc1OC)C1(NCC2)C(=O)Nc2ccccc21` (stereo not drawn), the inhibition is 4.39%.

Turning to `COc1cc2c(cc1OC)C1(Nc3c-2c(C)nn3-c2ccccc2)C(=O)Nc2ccccc21` (stereo not drawn), the inhibition was 9.01%.

As for `COC(=O)c1sc(-c2ccccc2)cc1NC(=O)c1cc(OC)cc(OC)c1`, the inhibition was 6.45%.

For the compound `Cc1cccc(C)c1-n1c(C)nn(Cc2ccc([N+](=O)[O-])cc2)c1=O`, the inhibition is -15.4%.

As to `C(=N\Nc1ccccn1)/c1ccc2c(c1)OCCO2`, the inhibition is -4.47%.

Turning to `C(=N\Nc1nc2ccccc2[nH]1)/c1ccc2c(c1)OCCO2`, the inhibition was 12.1%.

Consider `O=C(NN1C(=O)NC2(CCCCC2)C1=O)c1ccc(-c2ccc([N+](=O)[O-])cc2)o1`, for which the inhibition is 4.8%.

On to `CCOC(=O)C1CCCN(S(=O)(=O)c2cccc3cccnc23)C1` (stereo not drawn), for which the inhibition was -4.82%.

Turning to `O=C1N(CCCCN2C(=O)C3(OCCO3)c3ccccc32)c2ccccc2C12OCCO2`, the inhibition was -3.23%.

For `O=C1N(CCCN2C(=O)C3(OCCO3)c3ccccc32)c2ccccc2C12OCCO2`, the inhibition is -3.19%.

In the case of `O=C1O[C@@H]([C@H](O)CO)C(O)=C1O`, the inhibition was -0.84%.

On to `Cn1c(C(=O)NCc2ccc3c(c2)OCO3)cc2sccc21`, for which the inhibition was 9.66%.

Turning to `CN1OC(c2ccccc2)=C(CO)C1c1ccccc1` (stereo not drawn), the inhibition was -1.69%.

Regarding `COc1ccc(-c2c(-c3ccc(OC)c(C)c3O)n[nH]c2C)cc1`, the inhibition was 10.4%.

Turning to `O=C(NCc1ccc(Cl)cc1)c1ccc(CSc2nc3ccncc3[nH]2)cc1`, the inhibition is 5.93%.

Consider `O=C(c1ccc(CSc2nc3ccncc3[nH]2)cc1)N1CCN(c2cccc(Cl)c2)CC1`, for which the inhibition was 60.3%.

`O=C(c1ccco1)N1CCCC(c2nc3c(nnn3Cc3cccc(Cl)c3)c(=O)[nH]2)C1` (stereo not drawn): the inhibition was -2.33%.

`CCOC(=O)c1ccc(Nc2ccc([N+](=O)[O-])cn2)cc1`: the inhibition is -5.22%.

As for `C#CCCC(=O)c1ccccc1/C=[N+](\[O-])c1ccccc1`, the inhibition is -2.08%.

As for `COc1cccc(-c2n[nH]c(=S)n2Cc2ccco2)c1`, the inhibition was 8.56%.

With `COCc1c(C(=O)N/N=C(/C)c2cccs2)nnn1-c1nonc1N`, the inhibition was -8.26%.

`CCOc1ccc(NC(=O)CCC(=O)Nc2cc(OC)c(NC(=O)c3ccco3)cc2OC)cc1`: the inhibition was 20.8%.

For the compound `CCN1C(=O)[C@H]2[C@@H](c3ccc(-c4ccccc4)cc3)N[C@@](C)(C(=O)OC)[C@H]2C1=O`, the inhibition was 1.42%.

For `COc1cc(CCC(C)=O)ccc1OC(=O)c1c(F)cccc1Cl`, the inhibition was 3.02%.

On to `COc1ccc(NC(=O)COc2ccc(/C=C/c3cc[n+](C)cc3)cc2OC)cc1`, for which the inhibition was -3.55%.

Take `COc1cc(/C=C/c2cc[n+](C)cc2)ccc1OCC(=O)Nc1ccccc1`: the inhibition is -0.02%.

In the case of `CCCCCCc1nc(C(N)=O)c2[nH]c(=O)n(-c3ccc(OC)cc3OC)c2n1`, the inhibition is 7.81%.

In the case of `Cc1cc(C)c(CN2CCC(n3nccc3NC(=O)C3CCOC3)CC2)cc1C` (stereo not drawn), the inhibition was -0.02%.

As for `OC1(c2cccc(C(F)(F)F)c2)CCN(Cc2nnnn2CCc2ccccc2)CC1`, the inhibition was 1.32%.
